Experimental data published in the OligoGym collection.

Target: NMRAL1
Assay: pooled miR-30 sensor sort-seq; sequence = guide strand
Settings: shRNA
Note: reference of the scale not given here.

Row | Sequence | sensor-assay potency score (higher = more potent)
1 | TAGTCCTCAGGAGTCATCTTGG | -0.467
2 | TCCTTTGCTGCCTTCTTCCTAG | -1.25
3 | TTGATGTTCTCCAGGCCGCTGT | -0.625
4 | TTGGCATCGTGCACGACCTTGC | 0.214
5 | TTCTGCACCTTGCAGCCTCAGC | -0.852
6 | TTCGTAGTCCTCAGGAGTCATC | -1.71
7 | TCGGGTCACCACTCGAACCTTG | -0.891
8 | TAATTGGTCACGATGAAGGTGG | -0.074
9 | TACTCCTCGGCCGTGTGCCTGC | -0.836
10 | TACTTCTGCACCTTGCAGCCTC | -0.418

Target: NMUR2
Assay: as above
Settings: shRNA

Row | Sequence | sensor-assay potency score (higher = more potent)
11 | TGGATCTTCTAGTTTCTGCTGG | 0.385
12 | TTTGTCTTTCTTTAGTCTGAGT | -1.1
13 | TTCTTGACATCTGTTCACTAGA | -0.341
14 | TTGAACACAGCAGCCAGGGATT | -1.59
15 | TTGTTCTTGACATCTGTTCACT | -0.626
16 | TTTCTTTAGTCTGAGTGCCATG | -1.41
17 | TTGTTGACTGATTTTCTGCAGG | -0.441
18 | TTGACTGATTTTCTGCAGGGTC | -0.256
19 | TTGGGGACCTATATCTTCGGTC | -0.773
20 | TACATGAGTTGTAAGAGCCATT | -0.996
21 | TTTGAATATTTGCATTCCCTTC | -0.976
22 | TAGTTTGTTCTTGACATCTGTT | -0.227

Target: NODAL
Assay: as above
Settings: shRNA

Row | Sequence | sensor-assay potency score (higher = more potent)
23 | TAAAGAACTCATGCACTTGTGC | 0.25
24 | TTATCCACATACAGCATGCTCA | -0.807
25 | TTGGAGAATACATGAAAGCTAT | -0.351
26 | TAACGTTTCAGCAGACTCTGGA | 1.03
27 | TCTGCCATTATCCACATACAGC | -1.71
28 | TGTCTTTATGGTGATCTAGGAG | -0.744
29 | TGGTGATCTAGGAGCACTCTGC | -1.24
30 | TTTCAGCAGACTCTGGATGTAT | -0.374
31 | ATGTATGCATGGTTGGTCGGAT | -0.818
32 | TGATCTAGGAGCACTCTGCCAT | -0.476
33 | TTCAGTAAAGAGAACATCCAGC | 0.203
34 | TTTATGGTGATCTAGGAGCACT | -0.921

Target: NOL7
Assay: as above
Settings: shRNA

Row | Sequence | sensor-assay potency score (higher = more potent)
35 | TTTTTGTACTTTAACTTTCTTG | -0.529
36 | TGTACTTTAACTTTCTTGGAGT | -0.613
37 | TTTCTGACCATCCACCGTCTTT | -1.02
38 | TTGTACTTTAACTTTCTTGGAG | -0.0182
39 | TTAGTCTGTGAAGCTGTGGTTA | -0.246
40 | TTATTTACAGTAGTCCTGTTGG | -0.0686
